PubChem BioAssay AID1159580 (chemical genetic matrix, 2015)
In all, about 5,500 compounds went through this assay and about 2,000 (36%) were called active. Inconclusive results (about 18%) are left out. No stated cut-off is given here; in the data, active means normalized growth mostly below about 0.91 (no sharp cut-off); inconclusive means no clear call, values can overlap the other calls; inactive means mostly above about 0.92. This is one part of the list.

Experiment: chemical genetic growth profiling, strain panel (AID 1159580);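 further: tested at 20 µM; growth read once vehicle control cultures reached saturation at 30 °C; 1 = growth at the plate median or of vehicle wells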
Settings: growth OD

Measured: normalized growth

Cc1occc(=O)c1O
inactive: S. cerevisiae deletion strains, locus YKL009W, strain mrt4, stronger effect = lower value 1.01 | S. cerevisiae deletion strains, locus YKL068W, stronger effect = lower value 1 | S. cerevisiae deletion strains, locus YKL085W, strain MDH1 (second series), stronger effect = lower value 1 | S. cerevisiae deletion strains, locus YKL085W, strain MDH1, stronger effect = lower value 1 | S. cerevisiae deletion strains, locus YKL160W, strain elf1, stronger effect = lower value 0.962 | S. cerevisiae deletion strains, locus YKR001C, strain vps1, stronger effect = lower value 1.03 | S. cerevisiae deletion strains, locus YKR026C, strain gcn3, stronger effect = lower value 0.97 | S. cerevisiae deletion strains, locus YKR091W, strain srl3, stronger effect = lower value 0.962 | S. cerevisiae deletion strains, locus YLL001W, strain dnm1, stronger effect = lower value 0.96 | S. cerevisiae deletion strains, locus YLL026W, stronger effect = lower value 0.961 | S. cerevisiae deletion strains, locus YLL041C, strain sdh2, stronger effect = lower value 0.977 | S. cerevisiae deletion strains, locus YLR027C, strain aat2, stronger effect = lower value 0.97 | S. cerevisiae deletion strains, locus YLR039C, strain RIC1, stronger effect = lower value 1.01 | S. cerevisiae deletion strains, locus YLR058C, strain SHM2, stronger effect = lower value 1.01 | S. cerevisiae deletion strains, locus YLR102C, strain apc9, stronger effect = lower value 1.01 | S. cerevisiae deletion strains, locus YLR113W, strain HOG1, stronger effect = lower value 1.03 | S. cerevisiae deletion strains, locus YLR221C, strain rsa3, stronger effect = lower value 0.96 | S. cerevisiae deletion strains, locus YLR258W, strain gsy2, stronger effect = lower value 0.973 | S. cerevisiae deletion strains, locus YLR262C, strain YPT6 (second series), stronger effect = lower value 0.964 | S. cerevisiae deletion strains, locus YLR262C, strain YPT6, stronger effect = lower value 1.01 | S. cerevisiae deletion strains, locus YLR268W, strain sec22, stronger effect = lower value 1.01 | S. cerevisiae deletion strains, locus YLR320W, strain mms22, stronger effect = lower value 0.95 | S. cerevisiae deletion strains, locus YLR330W, strain CHS5, stronger effect = lower value 0.999 | S. cerevisiae deletion strains, locus YLR342W, strain FKS1 (second series), stronger effect = lower value 1 | S. cerevisiae deletion strains, locus YLR342W, strain FKS1, stronger effect = lower value 0.974 | S. cerevisiae deletion strains, locus YLR357W, strain rsc2, stronger effect = lower value 0.941 | S. cerevisiae deletion strains, locus YLR370C, strain arc18, stronger effect = lower value 0.98 | S. cerevisiae deletion strains, locus YLR371W, strain rom2, stronger effect = lower value 1.02 | S. cerevisiae deletion strains, locus YLR384C, strain iki3, stronger effect = lower value 0.969 | S. cerevisiae deletion strains, locus YLR418C, strain cdc73, stronger effect = lower value 1.03 | S. cerevisiae deletion strains, locus YML016C, strain PPZ1, stronger effect = lower value 1 | S. cerevisiae deletion strains, locus YML032C, strain rad52, stronger effect = lower value 1.01 | S. cerevisiae deletion strains, locus YML120C, strain ndi1, stronger effect = lower value 0.95 | S. cerevisiae deletion strains, locus YML124C, strain tub3, stronger effect = lower value 1.01 | S. cerevisiae deletion strains, locus YMR058W, strain fet3, stronger effect = lower value 0.971 | S. cerevisiae deletion strains, locus YMR078C, strain ctf18, stronger effect = lower value 1.01 | S. cerevisiae deletion strains, locus YMR125W, strain sto1, stronger effect = lower value 0.935 | S. cerevisiae deletion strains, locus YMR129W, stronger effect = lower value 0.972 | S. cerevisiae deletion strains, locus YMR205C, strain PFK2, stronger effect = lower value 0.948 | S. cerevisiae deletion strains, locus YMR223W, strain ubp8, stronger effect = lower value 0.998 | S. cerevisiae deletion strains, locus YMR231W, strain pep5, stronger effect = lower value 0.976 | S. cerevisiae deletion strains, locus YMR307W, strain GAS1, stronger effect = lower value 0.968 | S. cerevisiae deletion strains, locus YNL067W, strain RPL9B, stronger effect = lower value 1 | S. cerevisiae deletion strains, locus YNL071W, strain lat1, stronger effect = lower value 0.979 | S. cerevisiae deletion strains, locus YNL128W, strain TEP1, stronger effect = lower value 1.03 | S. cerevisiae deletion strains, locus YNL183C, strain NPR1, stronger effect = lower value 0.97 | S. cerevisiae deletion strains, locus YNL209W, strain ssb2, stronger effect = lower value 0.971 | S. cerevisiae deletion strains, locus YNL233W, strain BNI4, stronger effect = lower value 1.01 | S. cerevisiae deletion strains, locus YNL248C, strain rpa49, stronger effect = lower value 0.975 | S. cerevisiae deletion strains, locus YNL250W, strain rad50, stronger effect = lower value 1 | S. cerevisiae deletion strains, locus YNL271C, strain bni1, stronger effect = lower value 1.02 | S. cerevisiae deletion strains, locus YNL298W, strain CLA4, stronger effect = lower value 1.05 | S. cerevisiae deletion strains, locus YNL307C, strain MCK1, stronger effect = lower value 1.02 | S. cerevisiae deletion strains, locus YNL322C, strain KRE1 (second series), stronger effect = lower value 0.943 | S. cerevisiae deletion strains, locus YNL322C, strain KRE1, stronger effect = lower value 1 | S. cerevisiae deletion strains, locus YNR049C, strain mso1, stronger effect = lower value 0.958 | S. cerevisiae deletion strains, locus YNR052C, strain pop2, stronger effect = lower value 1.01 | S. cerevisiae deletion strains, locus YOL012C, strain htz1 1.37 | S. cerevisiae deletion strains, locus YOL147C, strain pex11, stronger effect = lower value 1.01 | S. cerevisiae deletion strains, locus YOR001W, strain rrp6, stronger effect = lower value 0.983 | S. cerevisiae deletion strains, locus YOR061W, strain CKA2, stronger effect = lower value 1.01 | S. cerevisiae deletion strains, locus YOR069W, strain VPS5, stronger effect = lower value 1.01 | S. cerevisiae deletion strains, locus YOR070C, strain gyp1, stronger effect = lower value 0.969 | S. cerevisiae deletion strains, locus YOR080W, strain dia2, stronger effect = lower value 0.961 | S. cerevisiae deletion strains, locus YOR083W, strain WHI5, stronger effect = lower value 0.952 | S. cerevisiae deletion strains, locus YOR106W, strain vam3, stronger effect = lower value 0.942 | S. cerevisiae deletion strains, locus YOR136W, strain idh2, stronger effect = lower value 1.02 | S. cerevisiae deletion strains, locus YOR144C, strain elg1, stronger effect = lower value 1.01 | S. cerevisiae deletion strains, locus YOR184W, strain ser1, stronger effect = lower value 1.03 | S. cerevisiae deletion strains, locus YOR231W, strain MKK1, stronger effect = lower value 1.02 | S. cerevisiae deletion strains, locus YOR265W, strain rbl2, stronger effect = lower value 0.971 | S. cerevisiae deletion strains, locus YOR270C, strain vph1, stronger effect = lower value 0.931 | S. cerevisiae deletion strains, locus YOR290C, strain snf2, stronger effect = lower value 0.916 | S. cerevisiae deletion strains, locus YOR316C, strain cot1, stronger effect = lower value 1.01 | S. cerevisiae deletion strains, locus YPL051W, strain arl3, stronger effect = lower value 0.973 | S. cerevisiae deletion strains, locus YPL055C, strain LGE1, stronger effect = lower value 1.01 | S. cerevisiae deletion strains, locus YPL078C, strain atp4, stronger effect = lower value 0.968 | S. cerevisiae deletion strains, locus YPL106C, strain sse1, stronger effect = lower value 0.924 | S. cerevisiae deletion strains, locus YPL240C, strain hsp82, stronger effect = lower value 0.983 | S. cerevisiae deletion strains, locus YPL241C, strain CIN2, stronger effect = lower value 1 | S. cerevisiae deletion strains, locus YPL256C, strain CLN2, stronger effect = lower value 1.01 | S. cerevisiae deletion strains, locus YPR119W, strain clb2, stronger effect = lower value 1 | S. cerevisiae deletion strains, locus YPR141C, strain kar3, stronger effect = lower value 1 | S. cerevisiae deletion strains, locus YPR163C, strain tif3, stronger effect = lower value 1 | S. cerevisiae deletion strains, locus YPR167C, strain met16, stronger effect = lower value 1.01 | S. cerevisiae deletion strains, strain wtn01, stronger effect = lower value 0.993 | S. cerevisiae strains, strain wild type, stronger effect = lower value 1
